Measured values reported in PubChem BioAssay (Tox21).
Results filed as inconclusive are left out. A number with no mark means an inactive call. Calls come from the whole dose curve; as a rule, active = well fitted activation curve with a large enough effect in the signal ratio in the repeat runs (not every such curve was filed as active); inconclusive = weak or mixed curves; inactive = flat fitted curve, though single readings scatter; the % refers to the signal ratio.

Experiment: qHTS assay to identify small molecule agonists of the TGF-beta/Smad signaling pathway (AID 1346859)
Settings: SBE-bla HEK293T, TGF-beta/Smad beta-lactamase reporter, 5 h; series mostly up to 76.8 µM; activation: at the top concentration
From the text: U.S. Tox21 Program National Center for Advancing Translational Sciences [NCATS] NIH Chemical Genomics Center [NCGC] U.S. Environmental Protection Agency [EPA] National Institutes of Environmental Health Sciences [NIEHS] National Toxicology Program [NTP] U.S. Food and Drug Administration [FDA] Tox21 Assay Overview: Transforming growth factor beta (TGF-beta) superfamily consists of a large number of structurally related dimeric proteins that act as hormones or local mediators in regulating a wide range of biological functions. This superfamily includes TGF-betas themselves, the bone morphogenetic proteins (BMPs) and the activins. These ligands induce oligomerization of serine/threonine receptor kinases and phosphorylate the cytoplasmic signaling molecules of Smad protein family. CellSensor SBE-bla HEK 293T cell line (Life Technologies, Carlsbad, CA), responsive to TGF-beta was used to screen Tox21 10K compound library for identification of agonists/antagonists of the Smad signaling pathway. This cell line contains a beta-lactamase reporter gene under control of the Smad binding element (SBE) stably integrated into HEK 293T cells.
Tox21 Assay Protocol Summary: SBE-bla HEK 293T cells were dispensed at 4,000/well in 6 uL of assay medium into black wall/clear-bottom 1536-well plates using a Multidrop Combi (ThermoFisher Scientific, Waltham, MA) dispenser. After the assay plates were incubated at 37 C and 5% CO2 for an overnight, 23 nL of compounds dissolved in DMSO, positive controls or DMSO only was transferred to the assay plate by a Pintool station (Kalypsys, San Diego, CA). The assay plates were incubated at 37 C and 5% CO2 for 5 hr. One uL of LiveBLAzer B/G FRET substrate (Life Technologies) was added using a Flying Reagent Dispenser (Aurora Discovery, San Diego, CA) and the plates were incubated at room temperature for 2 hr. Fluorescence intensity (405 nm excitation, 460 nm and 530 nm emissions) was measured using an Envision plate reader (PerkinElmer, Shelton, CT).
% is set by controls: 0 for no effect and ±100 for the full control effect.

SMILES | activation
N[C@@H](CCC(=O)N[C@@H](CS)C(=O)NCC(=O)O)C(=O)O | 1.79% [at 15.8 µM]
c1ccc2nccnc2c1 | -0.14%
FC(F)(F)c1ccccc1-n1ccnc1 | 0.274% [at 35.3 µM]
O=C(CCN1CCN(CCO)CC1)N1c2ccccc2Sc2ccc(C(F)(F)F)cc21 | -0.297% [at 35.3 µM]
Cc1cccc(C)c1NC(=O)c1ccccc1C(=O)O | 1.74% [at 35.3 µM]
CN(C)c1ccc(C=O)cc1 | 1.91%
C=C(C)C(=O)OCCNC(C)(C)C | 1.35%
C#CC(C)N(C)C(=O)Nc1ccc(Cl)cc1 (stereo not given) | -0.134%
CC(C(=O)O)c1ccc2c(c1)CC(=O)c1ccccc1S2 (stereo not given) | -4.25% [at 35.3 µM]
CC(C)(C)c1cc(CCC(=O)NN)cc(C(C)(C)C)c1O | 0.347%
CN1CCN(CC(=O)N2c3ccccc3C(=O)Nc3cccnc32)CC1 | -0.857% [at 6.97 µM]
COc1cc(NS(=O)(=O)c2ccc(N)cc2)nc(OC)n1 | 2.3% [at 35.3 µM]
CC(C)(C)c1n[nH]c(=S)n(N)c1=O | 1.24%
CC(=O)NCc1c(I)c(NC(C)=O)c(I)c(C(=O)O)c1I | 3.9% [at 35.3 µM]
CCC(C=O)CC | 7.01%
C[C@H](N)[C@H](O)c1cccc(O)c1 | 3% [at 35.3 µM]
ClCCCl | -3.88%
O=C(Nc1ccc(Cl)c(Cl)c1)C1CC1 | -0.763% [at 35.3 µM]
On1nnc2ccccc21 | 0.153%
CC(=C(CCOC(=O)C(C)C)SSC(CCOC(=O)C(C)C)=C(C)N(C=O)Cc1cnc(C)nc1N)N(C=O)Cc1cnc(C)nc1N | 8.7% [at 35.3 µM]

SMILES | activation
N[C@@H](COP(=O)(O)O)C(=O)O | -0.654% [at 15.8 µM]
CCc1ccc(C=O)cc1 | 4.76%
CC(CO)c1ccccc1 (stereo not given) | 3.29%
CCCCCCN | 1.21%
CCCCCCCCSCC | 2.57%
NCCN1CCOCC1 | -1.1%
NS(=O)(=O)c1cc2c(cc1Cl)CN(C1CCCCC1)C2=O | -5.83% [at 35.3 µM]
O=C1c2ccccc2C(=O)C1c1ccccc1 | 0.748% [at 35.3 µM]
Nc1nnc(-c2cccc(Cl)c2Cl)c(N)n1 | 0.837% [at 35.3 µM]
O=C1CCCC(=O)O1 | 1.29%
CC(=O)c1sc(C)nc1C | 0.376%
C[Si](C)(C)C | -1.73%
Cc1ccccc1OCC(O)CO (stereo not given) | -2.88% [at 35.3 µM]
CC1(C)S[C@@H]2[C@H](N=CN3CCCCCC3)C(=O)N2[C@H]1C(=O)O | 3.62% [at 35.3 µM]
Nc1ccc(S(=O)(=O)Nc2ccc(Cl)nn2)cc1 | -0.343% [at 35.3 µM]
CCN(CC)CC(=O)Nc1c(C)cccc1C | -3.84% [at 35.3 µM]
Cc1cc(C(C)(C)C)c(O)c(C)c1CC1=NCCN1 | -1.76% [at 35.3 µM]
O=C(NCC(O)CO)c1c(I)c(C(=O)NCC(O)CO)c(I)c(N(CCO)C(=O)CO)c1I (stereo not given) | -0.0156% [at 35.3 µM]
CC(=O)c1ccc2c(c1)Cc1ccccc1-2 | -7.84%
C[Si](C)=O | -0.731% [at 6.97 µM]
